To fix the notation:
B1: VH:VL chains; a variant is named by its letters at X, in order (parent)
chain 1: QVQLVQSGAEVKKPGASVKVSCKASGYTFTDYXMHWVRQAPGQGLEWMGXVNPNXXXTTYNQKFEGRVTMTTDTSTSTAYMELRSLRSDDTAVYYCARXNXLDXWGQGTTVTVSS
chain 2: DIQMTQSPSSLSASVGDRVTITCSVSSSVSSIYLHWYQQKPGKAPKLLIYSTSNLASGVPSRFSGSGSGTDFTLTISSLQPEDFATYYCQVYSGYPLTFGGGTKVEIK

The other results are listed elsewhere or left out. The true hit rate is not given.

In this experiment the parent is B1. Put plainly: yeast display scFab, FACS + sequencing. The settings on record: with MET. The method in brief:
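A heavy-chain CDR mutant scFab library on yeast was enriched magnetically with HGFR-Fc-coated Protein A beads for two rounds and then by FACS after labelling with 1 nM HGFR-Fc and anti-Myc in PBSB with 1% milk for 3 h at room temperature, gating the top 50% antigen-positive cells. Antigen binding was judged positive if a sequence turned up in both antigen-positive deep-sequencing samples and negative if it turned up only in the input.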
AAEGGYAV: the antigen binding call was “no binding”. In the case of VKGASDWA, the antigen binding call is recorded as “no binding”. Consider VTTKSDSA, for which the antigen binding call was “no binding”. VTTKSDGA: the antigen binding call is listed as “no binding”. For the variant YREKGAAA, the antigen binding call is recorded as “binds”. YRARGSLA: the antigen binding call was “binds”. The result for YTARGSAA reads “binds”; that for YRARGSAA, “binds”; that for DTRGADAV, “no binding”.

As to DEGAGDGF, the antigen binding call is reported as “no binding”. As for YRARSSLA, the entry is “binds”. As for YKTRGFGA, the antigen binding call was “no binding”. With YKTRGSAA, the antigen binding call is listed as “binds”.

For FAARAFGV, the antigen binding call was “no binding”. SEEASDGA: the antigen binding call is reported as “no binding”. YRKGGFVA: the antigen binding call is listed as “no binding”. As for YRAGGVVA, the antigen binding call is listed as “binds”. As for YRAGGSVA, the antigen binding call is given as “binds”.

Take YREGGFVA: the antigen binding call is given as “no binding”. In the case of YRAGGYVA, the antigen binding call is “binds”. For YRAGGFVA, the antigen binding call is recorded as “binds”.

As to DTGTGSSA, the antigen binding call is on record as “no binding”. As for STTKSDGV, the entry is “no binding”; as for VAGTGDWA, “no binding”; as for YKGAGALD, “no binding”. Turning to FKGKGVGD, the antigen binding call was “no binding”. On to YKGKGALD, for which the antigen binding call was “binds”.

Turning to YKEEDSLD, the antigen binding call was “no binding”. As to FKGKGAGD, the antigen binding call was “binds”. YKKGGSLD: the antigen binding call is recorded as “binds”. For the variant YKGGGALD, the antigen binding call is given as “binds”.

With DTTGSASD, the antigen binding call was “no binding”. With VAGGDDWV, the antigen binding call is “no binding”.

For the variant FKGKGALD, the antigen binding call is reported as “binds”.

For YKGKGSLD, the antigen binding call was “binds”. As to FKGRGALA, the antigen binding call was “binds”. The result for YRGAASAV reads “binds”; that for DAGEASAV, “no binding”. On to YRARSSAD, for which the antigen binding call is “binds”. Consider YRAGSSAD, for which the antigen binding call is given as “binds”. In the case of YAGEASAV, the antigen binding call is “no binding”. As for YAEESSAD, the entry is “no binding”; as for YRAGASAV, “binds”. In the case of SEARSSAD, the antigen binding call is “no binding”. Take VRAGADAV: the antigen binding call is reported as “no binding”.

On to VRAGADSV, for which the antigen binding call is “no binding”. As to DAGTAFSS, the antigen binding call was “no binding”. For the variant VEREADWF, the antigen binding call is listed as “no binding”. In the case of YRAKGSAD, the antigen binding call was “binds”. Turning to YRARGSAD, the antigen binding call was “binds”. The result for FREKDSAD reads “no binding”.

On to YAEKDAGD, for which the antigen binding call was “no binding”. As for YRAGASAD, the antigen binding call is given as “binds”.

For the variant YREKDSAD, the antigen binding call was “binds”.

As for DTEEGDVA, the antigen binding call was “no binding”. The result for DAKEGDAD reads “no binding”; that for DTGEADAS, “no binding”; that for VRGKGAAD, “binds”. On to VRGKGAVD, for which the antigen binding call is on record as “binds”. Consider VKGEAAWD, for which the antigen binding call is reported as “no binding”. Turning to VRGKGAWD, the antigen binding call is listed as “binds”. For the variant VKGKGAWD, the antigen binding call was “binds”. Turning to VAGKGVLD, the antigen binding call was “no binding”.

As for VEGKGAGD, the antigen binding call is “no binding”.

VAGKGAGD: the antigen binding call is “no binding”. On to YEKETVVA, for which the antigen binding call is reported as “no binding”.

As for YKGKGAWD, the antigen binding call is listed as “binds”.

Consider YKGKSAWD, for which the antigen binding call is reported as “no binding”. Take YRARSAGV: the antigen binding call was “binds”. In the case of SEARSSGV, the antigen binding call is listed as “no binding”. Turning to YRARSSGV, the antigen binding call was “binds”. For SEARSAGV, the antigen binding call is listed as “no binding”. Take DRAGDAGV: the antigen binding call was “no binding”. Consider YRARSASV, for which the antigen binding call is given as “binds”.

For the variant STEGDAGA, the antigen binding call is recorded as “no binding”. The result for DATRGAGY reads “no binding”; that for VEKGGSGD, “no binding”; that for ARKGSSGD, “no binding”. As for YRKGSSGD, the entry is “binds”; as for YRKGDSLD, “binds”; as for VRKGSSGD, “binds”.

Regarding YRKGDSGD, the antigen binding call is “binds”. Consider VTGTGAAV, for which the antigen binding call was “no binding”. With YRKGDAGD, the antigen binding call is given as “binds”.

For the variant FRGRGYWV, the antigen binding call is “binds”. Consider FAAGSYAV, for which the antigen binding call is listed as “no binding”. The result for FRGRGYVA reads “binds”; that for FRGRGYAV, “binds”; that for FRGRGYVV, “binds”. On to VTGEDAVV, for which the antigen binding call is on record as “no binding”.

As to SEEGTAGA, the antigen binding call is listed as “no binding”.

With YGGTSYSV, the antigen binding call was “no binding”. As to DRGRGDWV, the antigen binding call is reported as “no binding”. As for VRATGYWA, the antigen binding call is “no binding”. The result for YRGRGYSV reads “binds”; that for FRGRGDWV, “binds”; that for SRGRGYSV, “no binding”. For FAGGGDWV, the antigen binding call was “no binding”. Take YRGRGYWA: the antigen binding call is recorded as “binds”.

For YRGRGYWV, the antigen binding call was “binds”.

Regarding AKERGDGV, the antigen binding call is listed as “no binding”. VETEGDAV: the antigen binding call is reported as “no binding”. Consider YRGRGVWV, for which the antigen binding call is given as “binds”.

FKGRGVWV: the antigen binding call is on record as “no binding”. In the case of YGGRGDWV, the antigen binding call is “no binding”. For the variant FKGRGAWV, the antigen binding call was “binds”. As for FRGRGAWV, the antigen binding call is “binds”.

As for ARGRGAWV, the antigen binding call is on record as “no binding”.

For the variant VTGGGDGA, the antigen binding call is listed as “no binding”. With DAGGAAVA, the antigen binding call is recorded as “no binding”.

With VEGGGDAA, the antigen binding call was “no binding”. In the case of DAGGAAAA, the antigen binding call is given as “no binding”. As for YRGGGSAA, the antigen binding call was “binds”. On to VRGGGSAA, for which the antigen binding call was “binds”. Turning to YRGGASAA, the antigen binding call is recorded as “binds”.

In the case of VEGGGSSA, the antigen binding call is reported as “no binding”. Consider YRGRGSAF, for which the antigen binding call was “binds”. The result for YRGGAAAA reads “binds”; that for YEGGADVA, “no binding”; that for DTKAASSA, “no binding”.

Take SEGGSAAY: the antigen binding call is reported as “no binding”. The result for DEGGTDGV reads “no binding”; that for YRGGTAAA, “binds”. Turning to VRGRSSAA, the antigen binding call is given as “binds”. As for YRGRTAAA, the antigen binding call is “binds”. With DEGGTAAA, the antigen binding call is “no binding”. As to VREGSSAA, the antigen binding call is “no binding”. With YEERTAAA, the antigen binding call is listed as “no binding”. Turning to YRAGGVGF, the antigen binding call was “binds”. With YRGRGYGS, the antigen binding call is “binds”. In the case of YRAGGYGF, the antigen binding call is recorded as “binds”. For the variant YRTRDVGF, the antigen binding call is “no binding”.

For the variant YRGRGYVS, the antigen binding call was “binds”. As for DKTGDDVF, the entry is “no binding”; as for SEKKDYSA, “no binding”. In the case of DGGGGYWF, the antigen binding call is recorded as “no binding”.

The values are drawn from the emibetuzumab library of Makowski et al. (2022).
